Screening results from PubChem BioAssay.
HCV inhibitor – qHTS Assay for Inhibitors of Hepatitis C Virus (HCV). Huh7.5.1 HCVcc-Cre infection, luciferase reporter, 44 h. Potency, µM (doses to about 41.8 µM), for inactives: at the highest dose activity change, negative = inhibition, actives largely listed as inhibitors. 340,000 tested, 3.4% active. AID 651820, 2012
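Seed cells (1,000/well) for 4 h; treat with compound and infect with HCVcc-Cre, moi about 0.5. Incubate 44 h, then detect luciferase activity.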
AMA1-RON2 inh – qHTS for Inhibitors of AMA1-RON; Towards Development of Antimalarial Drug Lead: Primary Screen. AID 720542, 2013. Potency, µM (highest dose often 58.2 µM), without a hit: at the highest dose activity change, negative = inhibition, hits mostly inhibitors. 360,000 tested, 0.2% active. AlphaScreen AMA1-biotinylated RON2 peptide binding;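 further: 0% = vehicle wells and -100% = peptide control; nearly all actives have a fitted effect of over 45% in size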
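AMA1 (3D7) with his tag at 25 nM final met compounds first, then biotinylated RON2 peptide at 25 nM; detection used donor plus acceptor beads, 10 µg/mL apiece, read by AlphaScreen after 30 min at room temperature.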
Pf growth 48h – Primary qHTS for delayed death inhibitors of the malarial parasite plastid, 48 hour incubation; Potency, µM (highest dose often 28.7 µM), inactives show top-dose activity change, negative = inhibition, hits mostly inhibitors; 310,000 tested, 5.9% active; P. falciparum luciferase growth in erythrocytes, 48 h
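Luminescence readout; reporter = integrated firefly luciferase in P. falciparum. RBC culture at 2% hematocrit, 0.1% parasitemia final, 37 C/5% CO2; decreased signal taken as growth inhibition.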
Pf growth 96h – Primary qHTS for delayed death inhibitors of the malarial parasite plastid, 96 hour incubation; AID 504834, 2011; Potency, µM (highest dose often 28.7 µM), inactives show at the top dose activity change, negative = inhibition, usual class: inhibitors; 320,000 tested, 6.9% active; P. falciparum luciferase reporter growth, 96 h
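Luminescence readout: decreased luciferase signal marks inhibited growth of reporter-expressing P. falciparum in infected red cells (2% hematocrit, 0.05% parasitemia final), exposed to compound two generations (96 h, 37 C, 5% CO2).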
* = called active by the depositor; ? = inconclusive; . = no result given; [ ] = another dose, or the depositor's remark. Shown are actives, neighbours in structure and some others; about 11% of the full set was active somewhere. The call rests on the fitted dose curve; in most records, active means well fitted curve in the direction sought with a large enough effect; inconclusive means small, poorly fitted or top-dose-only effect, or another doubt; inactive means no such curve, though single readings can be large; an effect the other way counts as inactive or inconclusive. Unless noted, on the % scale 0 is the no-effect control and ±100 the full control effect; potency means the concentration at half of the fitted maximal effect.

SMILES	HCV inhibitor	AMA1-RON2 inh	Pf growth 48h	Pf growth 96h
Cn1c(=O)c2c(nc(NCc3ccc4c(c3)OCO4)n2Cc2ccc(F)cc2)n(C)c1=O	11µM*	?	12µM*	13µM*
Cc1ccc(NC(=O)CCn2c(=O)[nH]c3ccsc3c2=O)cc1	1%	3%	-19%	?
CCOc1ccc(N=Cc2ccccc2O)cc1	29%	2%	.	.
COc1cccc(-c2nc(C(=O)NCC3CCCO3)cc3c2[nH]c2ccccc23)c1 (stereo not drawn)	11µM*	-4%	?	8.3µM*
COC(=O)COc1cccc(NC(=O)c2ccccc2)c1	14%	-8%	16%	41%
CCN(CC)CCCn1c2c(c(SCC(=O)Nc3nc4ccccc4s3)nc1=O)CCC2	?	0%	?	13µM*
O=C(NC1CCCCCCC1)c1ccc(F)c(S(=O)(=O)N2CCOCC2)c1	?	7%	?	?
COc1ccc(Nc2nc(NN)nc(Nc3ccc(OC)cc3)n2)cc1	?	20%	9.3µM*	3.3µM*
O=C(O)CCC(=O)N1N=C(c2ccc(Br)cc2)CC1c1cccc(Br)c1 (stereo not drawn)	7%	16%	6.6µM*	354%
Cc1cccc(C)c1NC(=O)CN(C)C(=O)C1CCN(c2ncnc3sc(C)c(C)c23)CC1	?	-20%	?	7.4µM*
CCN(CC)S(=O)(=O)c1ccc(-n2c(=O)c(C(C)C)c(C)n2C)cc1	-2%	-12%	-5%	94%
CCn1c(SCC(=O)c2cc(C)ccc2C)nc2cc(S(=O)(=O)N3CCOCC3)ccc21	?	-8%	?	7.4µM*
COc1ccc(C2(c3ccc(OC)cc3)NC(=O)N(CC(=O)Nc3ccccc3C(F)(F)F)C2=O)cc1	?	4%	?	12µM*
Cc1ccc(-c2nnc(Nc3ccc4c(c3)OCO4)c3ccccc23)cc1S(N)(=O)=O	?	?	?	2.9µM*
C[C@H]1CN([C@@H](C)CO)C(=O)c2cc(Br)cnc2O[C@H]1CN(C)Cc1ccc(Oc2ccccc2)cc1	.	-12%	.	.
CCOC(=O)c1cnc2c(N=Nc3cccc(Cl)c3)c(N)nn2c1N	.	.	13%	0.66µM*
CCOc1ccc(NC(=O)c2ccc(N3CC4CC(C3)c3cccc(=O)n3C4)c(NC(=O)c3cccnc3)c2)cc1 (stereo not drawn)	6%	-13%	?	-4%
O=C(CCc1n[nH]c(=O)[nH]c1=O)Nc1cccc([N+](=O)[O-])c1	-1%	3%	-6%	-2%
CN(C)CCN(C(=O)/C=C/c1cccs1)c1nc2ccc(F)cc2s1	-19%	-19%	-23%	10µM*
COc1ccc(OC)c(-c2nc(C(=O)NCC3CCCO3)cc3c2[nH]c2ccccc23)c1 (stereo not drawn)	10µM*	43%	?	?
COc1ccc(OC)c(CCNC(=O)c2ccccc2NC(=O)C2=C(C)OCCS2)c1	?	3%	?	?
Clc1cccc2c3c([nH]c12)CCNC3	?	-5%	13%	0.59µM*
CCN(CC)S(=O)(=O)N1CCC(C(=O)NCc2ccc3c(c2)OCO3)CC1	26%	-7%	-10%	2.6µM*
CCCCC(c1nnnn1Cc1ccco1)N1CCN(c2nc3ccccc3s2)CC1 (stereo not drawn)	?	-27%	9.3µM*	.
CC1CCCN(S(=O)(=O)c2cccc(C(=O)NCCCN3CCCC3=O)c2)C1 (stereo not drawn)	.	0%	.	.
SMILES	HCV inhibitor	AMA1-RON2 inh	Pf growth 48h	Pf growth 96h
Cc1cccc(C)c1Nc1nnc(SCC(=O)Nc2cc(S(=O)(=O)N3CCCCC3)ccc2Cl)s1	?	0%	13µM*	?
COc1ccc(C(c2nnnn2C2CCCC2)N2CCN(C3CCCC3)CC2)cc1OC (stereo not drawn)	-4%	-9%	6%	?
Cc1ccccc1Nc1nc(N)nc(CSc2nnc(-c3ccccc3)n2C)n1	20%	7%	?	13µM*
CC(Oc1ccccc1)C(=O)Nc1nc(-c2ccncc2)cs1 (stereo not drawn)	3%	8%	-27%	-31%
Cn1c(=O)oc2cc(S(=O)(=O)Nc3cccc4c3CCCC4)ccc21	-4%	-1%	-28%	?
COc1ccc(-c2nc3cc(NC(=O)c4ccc5c(c4)OCO5)ccc3o2)cc1	?	-10%	55%	?
COC(=O)c1ccc(NC(=O)CCCCCn2nnc3ccccc3c2=O)cc1	-17%	-6%	5.2µM*	3.3µM*
CCC(=O)N(CCC(Cc1ccccc1)c1ccco1)Cc1ccco1 (stereo not drawn)	?	-19%	?	-16%
O=C(Nc1nnc(SCCN2CCOCC2)s1)C1CC(=O)N(c2ccccc2)C1 (stereo not drawn)	24%	-1%	-23%	?
CCC(=O)NC(c1ccccc1)c1c(OC(C)=O)ccc2ccccc12 (stereo not drawn)	0%	9%	?	10µM*
CSCC[C@H](NC(=O)OC(C)(C)C)c1nnc(SCc2cccc(F)c2)o1	?	31%	?	31%
COc1ccc(NC(=O)CCC2CCCCC2)cc1S(=O)(=O)N1CCCCC1	?	-1%	?	?
C[C@H](NC(=O)c1ncn(Cc2ccccc2)c1C(=O)N[C@@H](C)c1ccccc1)c1ccccc1	?	-12%	?	8.3µM*
O=C(NCc1ccc2c(c1)OCO2)C1CCCN1C(=O)Nc1cccc(F)c1 (stereo not drawn)	4%	7%	?	-1%
O=Cc1c(-c2ccc(Cl)cc2)oc2ccc(O)cc12	-1%	8%	.	.
Cc1ccccc1Cn1ccc(NC(=O)CCSc2nc(-c3ccco3)cc(C(F)(F)F)n2)n1	3.2µM*	0%	-24%	.
CC(C)(C)c1cc(-n2ccnc2)n2ncc(-c3ccc(Cl)cc3)c2n1	16%	9%	80%	56%
Cc1ccc(-c2oc3ncnc(N)c3c2-c2ccc(C)cc2)cc1	?	0%	7.4µM*	10%
